From PubChem BioAssay AID652115 (Broad Institute, 2013) come the findings set out here.

Each structure is given as a SMILES string. Where “and” joins values, the source holds several entries; their conditions need not be identical. Equal entries are not always repeated. The whole screen tested about 330,000 compounds, of which about 3,800 (1.2%) were called active. Rule as the data show it: active = inhibition above about 15%; inconclusive = no clear call, values can overlap the other calls; inactive = below that. Many of the other results were omitted from the sample, so actives are more common in it than they were. Some structures have more than one record in an assay (separate samples or runs), and their calls can disagree.

For this test, the target named is NAD-dependent protein deacylase sirtuin-5, mitochondrial (Homo sapiens) (UniProt Q9NXA8). Nature of the test: SIRT5 desuccinylase inhibitors, primary screen, biochemical, fluorescence imaging, single point, set 5 (AID 652115). The settings on record: Purified SirT5, succinyl-peptide AMC, trypsin-coupled fluorescence; at 15 µM; stronger effect = higher value.
NAD-dependent protein deacylase sirtuin-5, mitochondrial (Homo sapiens), sequence (Q9NXA8 whole entry, looked up): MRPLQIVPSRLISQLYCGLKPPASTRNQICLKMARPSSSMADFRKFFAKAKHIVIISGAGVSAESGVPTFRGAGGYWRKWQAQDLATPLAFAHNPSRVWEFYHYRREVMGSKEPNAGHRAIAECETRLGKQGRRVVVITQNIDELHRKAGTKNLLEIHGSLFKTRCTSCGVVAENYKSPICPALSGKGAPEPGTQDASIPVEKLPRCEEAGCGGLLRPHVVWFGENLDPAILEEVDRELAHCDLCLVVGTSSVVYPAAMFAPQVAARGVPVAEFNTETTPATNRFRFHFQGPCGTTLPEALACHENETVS
As usually defined, the inhibition is the change of the read-out against control, counted positive when it falls. `O=C(C[C@@H]1CC[C@H]2[C@@H](COC[C@@H](O)CN2S(=O)(=O)c2cccc(Cl)c2)O1)N1CCCCC1`: the inhibition is 1.52% (inactive).

With `Cc1nn(-c2ccccc2)c2c1c(C)c(CCC(=O)NCC1CCCO1)c(=O)n2C` (stereo unspecified), the inhibition was 39.7% (active).

In the case of `COCC(C)n1c(SCc2ccc(C(=O)OC)o2)nc2ccccc2c1=O` (stereo unspecified), the inhibition was 1.17% (inactive).

In the case of `O=S(=O)(c1ccccc1)N1C[C@@H]2[C@H](c3ccccc31)[C@H](CO)N2Cc1ccccn1`, the inhibition is 1.34% (inactive).

As for `COCC(=O)Nc1ccc2c(c1)C(=O)N(C)[C@@H]1CC[C@@H](CC(=O)NCC(F)(F)F)O[C@H]1CO2`, the inhibition is 0.833% (inactive).

For `O=C(Nc1ccc(F)cc1)N[C@H]1CC[C@H](CCn2cc(-c3ccc(F)cc3)nn2)O[C@@H]1CO`, the inhibition was 3.97% (inactive).

As to `CN(C)C(=O)[C@@H]1[C@@H](CO)[C@@H]2Cn3c(ccc(-c4ccncc4)c3=O)[C@H]1N2C(=O)NC1CCCC1`, the inhibition was -68% (inactive).

For the molecule `COc1ccccc1OCc1nnc(SCC(N)=O)n1-c1ccccc1`, the inhibition is -0.045% (inactive).

On to `O=C(CN1CCOCC1)N1CCCCN2[C@H](CO)[C@H](c3ccc(-c4ccccc4)cc3)[C@@H]2C1`, for which the inhibition is -2.91% (inactive).

For the molecule `COC(=O)C1=C(C)N(C)C(=O)NC1c1ccc([N+](=O)[O-])o1` (stereo unspecified), the inhibition is 17.2% (active).

Regarding `O=C(C1CCCC1)N1CC(=O)N2[C@H](C1)[C@@H](c1ccc(-c3cccnc3)cc1)[C@@H]2CO`, the inhibition is 1.11% (inactive).

As for `C/C=C/c1ccc2c(c1)O[C@H](CN(C)Cc1ccccc1)[C@H](C)CN([C@@H](C)CO)S2(=O)=O`, the inhibition is 3.6% (inactive).

For the molecule `CCOC(=O)CN1C(=O)C(O)(CC(=O)c2ccccn2)c2ccccc21` (stereo unspecified), the inhibition was -3.62% (inactive).

For `CC(C)NC(=O)Nc1ccc2c(c1)CC(=O)N([C@H](C)CO)C[C@H](C)[C@H](CN(C)Cc1ccc3c(c1)OCO3)O2`, the inhibition was 4.37% (inactive).

For the molecule `O=C(C[C@@H]1CC[C@H]2[C@@H](COC[C@@H](O)CN2Cc2nccs2)O1)NCc1ccc(-c2ccccc2)cc1`, the inhibition is 3.03% (inactive).

For the molecule `COc1ccc(S(=O)(=O)Nc2ccc3c(c2)C(=O)N([C@H](C)CO)C[C@@H](C)[C@@H](CN(C)Cc2ccccc2)O3)cc1`, the inhibition is 3.29% (inactive).

`CCC(=O)N[C@H]1CC[C@H](CCn2cc(-c3cccc(OC)c3)nn2)O[C@H]1CO`: the inhibition is -2.52% (inactive).

Consider `CN(c1ccccc1)S(=O)(=O)c1ccc2[nH]c(=O)[nH]c2c1`, for which the inhibition was -0.22% (inactive).

With `COc1ccccc1S(=O)(=O)N(C)C[C@@H]1Oc2cc(C#CCC3CCCC3)ccc2S(=O)(=O)N([C@H](C)CO)C[C@H]1C`, the inhibition is 18.3% (active).

Turning to `O=C1CCC(C(=O)N2CCC(O)(c3ccccc3)CC2)CN1CCc1ccccc1` (stereo unspecified), the inhibition was 15.1% (active).

For `COc1ccc(NC(=O)N(C)C[C@@H]2OCCCC[C@H](C)Oc3ccc(NC(=O)c4ccccc4)cc3C(=O)N([C@H](C)CO)C[C@H]2C)cc1`, the inhibition is 3.2% (inactive).

With `Cc1nc(N2[C@H](CO)[C@H](c3ccccc3)[C@H]2CNCC2CCCCC2)sc1C`, the inhibition is 5.49% (inactive).

For the molecule `C[C@@H]1CN([C@H](C)CO)C(=O)c2cc(NC(=O)C3CC3)ccc2O[C@@H]1CN(C)C`, the inhibition is -4.11% (inactive).

Consider `NC(=O)c1ccc(NC(=O)COC(=O)c2c3c(nc4ccccc24)/C(=C\c2ccc4c(c2)OCO4)CCC3)cc1`, for which the inhibition was -2.29% (inactive).

Consider `Cc1ccc(NC(=O)C2CC(=O)N(c3ccc4c(c3)OCCO4)C2)cc1S(=O)(=O)N1CCCCCC1` (stereo unspecified), for which the inhibition is 15.7% (active).

Take `O=C(C[C@@H]1CC[C@@H]2[C@H](COC[C@H](O)CN2S(=O)(=O)c2ccc(Oc3ccccc3)cc2)O1)NCCN1CCCCC1`: the inhibition was -3.74% (inactive).

In the case of `C[C@@H]1CCCCO[C@@H](CN(C)S(C)(=O)=O)[C@H](C)CN([C@@H](C)CO)C(=O)c2cc(NS(=O)(=O)c3ccc(F)cc3)ccc2O1`, the inhibition was 1.65% (inactive).

Consider `O=C(N/N=C/c1ccc2c(c1)OCO2)C(=O)N1CCCC1`, for which the inhibition is -0.951% (inactive).

For `COc1ccccc1NC(=O)Nc1ccc2c(c1)OC[C@H](C)NC[C@H](C)[C@@H](OC)CN(C)C2=O`, the inhibition is 6.5% (inactive).

For `O=C(C[C@@H]1C[C@H]2c3cc(NS(=O)(=O)c4ccc(F)cc4)ccc3O[C@H]2[C@@H](CO)O1)NCc1ccccc1F`, the inhibition was 2.14% (inactive).

Regarding `C[C@@H]1CN([C@@H](C)CO)S(=O)(=O)c2ccc(/C=C/c3ccccc3)cc2O[C@@H]1CN(C)C(=O)Nc1cc(F)ccc1F`, the inhibition is 21.7% (active).

Consider `O=C(NCCCc1ccccc1)C1CCC(=O)N(CCc2ccc(Cl)cc2)C1` (stereo unspecified), for which the inhibition was -3.16% (inactive).

On to `CC(C)NC(=O)N1CC(=O)N2[C@@H](CO)[C@H](c3ccc(C#CCN(C)C)cc3)[C@@H]2C1`, for which the inhibition is -1.28% (inactive).

`O=C(C[C@H]1CC[C@@H]2[C@H](COC[C@H](O)CN2S(=O)(=O)c2ccc(Cl)cc2)O1)N[C@@H]1CCN(Cc2ccccc2)C1`: the inhibition was 0.669% (inactive).

As for `CN(CCO)c1ccc(/C=N/Nc2nncc3ccccc23)cc1`, the inhibition is 25% (active).

For `COc1ccc(CN(C)C[C@H]2Oc3ccc(NC(=O)Cc4ccccc4)cc3CC(=O)N([C@@H](C)CO)C[C@@H]2C)cc1`, the inhibition is 3.47% (inactive).

Regarding `O=C(COC(=O)c1cccnc1Cl)NC12CC3CC(CC(C3)C1)C2`, the inhibition was 0.076% (inactive).

For the molecule `C[C@@H]1CN([C@@H](C)CO)C(=O)c2cc(NS(C)(=O)=O)ccc2O[C@@H](C)CCCCO[C@@H]1CN(C)C(=O)c1ccccc1`, the inhibition was 0.623% (inactive).

Take `C[C@H]1CN([C@@H](C)CO)S(=O)(=O)c2ccc(C#Cc3ccccc3)cc2O[C@H]1CN(C)S(=O)(=O)c1cn(C)cn1`: the inhibition was 2.56% (inactive).

For `COc1ccc(S(=O)(=O)NCC(=O)NCc2cc(=O)n(C)c(=O)n2C)cc1F`, the inhibition is -2% (inactive).

As for `C[C@@H]1CCCCO[C@@H](CN(C)Cc2ccc(Cl)c(Cl)c2)[C@H](C)CN([C@@H](C)CO)C(=O)c2cc(NS(C)(=O)=O)ccc2O1`, the inhibition is 11.8% (inactive).

In the case of `C[C@H](NC(=O)[C@H]1N[C@H]2c3ccc(-c4ccc(C(=O)N(C)C)cc4)c(=O)n3C[C@H]2[C@@H]1CO)c1ccccc1`, the inhibition is -55.5% (inactive).

In the case of `CO/N=C(\C(=O)N[C@@H]1C(=O)N2C(C(=O)O)=C(COC(C)=O)CS[C@H]12)c1csc(N)n1` (stereo in doubt), the inhibition is -2.03% (inactive) and -4% (inactive) and 22.2% (active).

For the molecule `C[C@@H]1CN([C@H](C)CO)S(=O)(=O)c2ccc(C#CCC3CCCC3)cc2O[C@H]1CN(C)Cc1ccc(C(=O)O)cc1`, the inhibition is 15.8% (active).

Consider `COCC(=O)N1[C@H](CO)[C@@H](c2ccccc2)[C@H]1CN(C)C(=O)c1ccncc1`, for which the inhibition is 3.21% (inactive).

Take `Cc1ccccc1C(=O)NCCN=C1NS(=O)(=O)c2ccccc21`: the inhibition was 1.57% (inactive).

Take `COCC#Cc1ccc2c(c1)O[C@H](CN(C)C(=O)CN(C)C)[C@@H](C)CN([C@H](C)CO)S2(=O)=O`: the inhibition was 1.54% (inactive).

`CS(=O)(=O)c1ccc2nc(NC(=O)c3ccc(Cl)nc3)sc2c1`: the inhibition is 2.94% (inactive).

For the molecule `CO[C@@H]1CN(C)C(=O)c2cc(NC(=O)C3CC3)ccc2OC[C@H](C)N(CC2CC2)C[C@H]1C`, the inhibition was -3.23% (inactive).

In the case of `C/C=C/c1ccc2c(c1)O[C@H](CN(C)C)[C@H](C)CN([C@H](C)CO)S2(=O)=O`, the inhibition was -0.588% (inactive).

Take `CCCNC(=S)N1CCC(NC(=O)c2ccc(OC)cc2)CC1`: the inhibition is 2.19% (inactive).

For `Cn1cnnc1SCC(=O)NNC(=O)COc1ccc(Br)cc1`, the inhibition is -1.96% (inactive).

With `O=C(C[C@@H]1C[C@@H]2c3cc(NC(=O)C4CCC4)ccc3O[C@@H]2[C@@H](CO)O1)NCc1ccccc1`, the inhibition is 5.94% (inactive).

Regarding `CC=Cc1ccc2n(c1=O)C[C@@H]1[C@@H](CO)[C@H](C(=O)NCC3CC3)[C@H]2N1C(=O)c1ccccc1` (mixture of isomers), the inhibition was -10.5% (inactive).

On to `CN1C(=O)c2cc(NC(=O)NC3CCCC3)ccc2OC[C@@H]2O[C@@H](CC(=O)O)CC[C@H]21`, for which the inhibition was -7.32% (inactive).

For the molecule `CCCC#Cc1cnc2c(c1)C(=O)N([C@H](C)CO)C[C@H](C)[C@@H](CN(C)C(=O)c1cccnc1)O2`, the inhibition is -3.74% (inactive).

As for `COc1ccc2c3c(n(C)c2c1)[C@H](CO)N(S(=O)(=O)c1ccc(C)cc1)CC31CN(C(=O)c2ccccn2)C1`, the inhibition was 1.96% (inactive).

In the case of `C[C@@H]1CN([C@@H](C)CO)C(=O)c2cc(-c3cncnc3)cnc2O[C@H]1CN(C)Cc1cncnc1`, the inhibition is 4.33% (inactive).

`COCC(=O)Nc1ccc2c(c1)OC[C@H](C)N(C(=O)c1cnccn1)C[C@@H](C)[C@@H](OC)CN(C)C2=O`: the inhibition was 10.6% (inactive).

For `C[C@@H]1CN([C@@H](C)CO)C(=O)c2cc(NC(=O)C3CC3)ccc2O[C@H]1CN(C)C`, the inhibition was 41.9% (active) and -3.15% (inactive).

As to `Cn1cnc(CCNC(=O)C[C@H]2CC[C@@H]3[C@H](COC[C@@H](O)CN3C(=O)Nc3ccc(Cl)cc3)O2)c1`, the inhibition was 3.58% (inactive).

In the case of `COc1ccc(NC(=O)Nc2ccc3c(c2)CC(=O)N([C@@H](C)CO)C[C@H](C)[C@@H](CN(C)Cc2ccc4c(c2)OCO4)O3)cc1`, the inhibition was 3.53% (inactive).

With `COc1ccccc1CN1CCNC(=O)C1CC(=O)N(C)CC1CCOCC1` (stereo unspecified), the inhibition was -0.968% (inactive).

As to `C[C@@H]1CN([C@@H](C)CO)S(=O)(=O)c2ccc(C#CCC3CCCC3)cc2O[C@@H]1CN(C)C`, the inhibition was 2.36% (inactive).

For the molecule `CCC(=O)N1C[C@@H](C)[C@H](OC)CN(C)C(=O)c2cc(NC(=O)NC3CCCC3)ccc2OC[C@H]1C`, the inhibition is 3.98% (inactive).

With `O=C(Cc1ccncc1)N[C@H]1CC[C@H](CCn2cc(-c3ccccc3F)nn2)O[C@@H]1CO`, the inhibition was 25.2% (active).
